Here are results for nine compounds from PubChem BioAssay (Tox21).

A number with no mark means an inactive call. Inconclusive results are not listed. Calls of active or inactive are those of the source. Unless noted, calls follow the shape of the dose curve; as a rule, active = well fitted curve in the direction sought with a large enough effect in the repeat runs; inconclusive = weak or mixed curves; inactive = no such curve, though single readings can be large; an effect the other way counts as inactive or inconclusive.

The target in experiment [1] is Progesterone receptor (Homo sapiens) (UniProt P06401). Description: qHTS assay to identify small molecule agonists of the progesterone receptor (PR) signaling pathway (AID 1346784; calls by dose curve; also: nearly all actives have a fitted effect of over 30% in size). The essentials: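 HEK 293T PR-UAS-bla reporter cells, 2% charcoal-stripped FBS; 6 hr settle at 37C/5% CO2, compound (DMSO) 16 hr, LiveBLAzer B/G FRET substrate 2 hr RT, fluorescence intensity read.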
In general terms: qHTS replaces the single test concentration by a dilution series.

The target is the same in experiment [2]. Put plainly: qHTS assay to identify small molecule antagonists of the progesterone receptor (PR) signaling pathway (AID 1346795; active = well fitted inhibition curve with a large enough effect in the signal ratio in the repeat runs, not every such curve was filed as active; the % refers to the signal ratio; also: potency is read from the fitted curve at half-maximal effect). In outline: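 Beta-lactamase reporter, HEK293T PR-UAS-bla line; 2% charcoal-stripped FBS; 6 hr pre-incubation, 37C/5% CO2. Compound + R5020 1 nM final, 16 hr. LiveBLAzer B/G FRET substrate, 2 hr RT; fluorescence intensity read.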

The nature of experiment [3]: qHTS assay to identify small molecule agonists of the TGF-beta/Smad signaling pathway - cell viability counter screen (AID 1346829). Also: top concentration of the series differs between compounds; nearly all actives have a fitted effect of over 45% in size. The essentials:
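Here the cytotoxicity of library compounds is measured in SBE-bla HEK 293T cells treated for 5 hr, using CellTiter-Glo added to wells already read for the beta-lactamase reporter.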

Experiment [4] in a line: qHTS assay to identify small molecule agonists of the TGF-beta/Smad signaling pathway (AID 1346859; active = well fitted activation curve with a large enough effect in the signal ratio in the repeat runs, not every such curve was filed as active; the % refers to the signal ratio; also: series mostly up to about 77 µM). The essentials: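 Read-out: fluorescence at 460 and 530 nm (405 nm excitation) after a 2 hr room-temperature incubation with beta-lactamase FRET substrate. SBE-bla HEK 293T cells had been treated with test compounds for 5 hr at 37 C.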
Experiment [5] can be described thus: Human pregnane X receptor (PXR) small molecule agonists, qHTS cell viability counter screen (AID 1346977). Also: nearly all actives have a fitted effect of over 50% in size. In outline:
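Fluorescence read-out (CellTiter-Fluor) of viability in PXR-Luc HepG2 cells, multiplexed with the luciferase agonist read. Compounds in DMSO added after 5hr plating; 24hr total exposure at 37C, 5% CO2.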

Experiment [6] in a line: Caspase-3/7 induction in HepG2 cells by small molecules, qHTS assay (AID 1346978). Also: nearly all actives have a fitted effect of over 15% in size. The essentials:
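Wild-type HepG2 cells (2,000/well) were settled 5 h at 37 C, 5% CO2, then exposed to compounds in DMSO for 17 h. Caspase-3/7 activity was read by luminescence 30 min after adding Caspase-Glo 3/7 reagent at room temperature.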

Experiment [7] is described as follows: Caspase-3/7 induction in CHO-K1 cells by small molecules, qHTS cell viability counter screen (AID 1346979). Also: nearly all actives have a fitted effect of over 35% in size. Also: potency is read from the fitted curve at half-maximal effect. The essentials: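 CHO-K1 wt, 1,500 cells/well; 5hr pre-incubation 37C/5% CO2; compound pin transfer (DMSO); 16hr exposure; CellTiter-Fluor added, 1hr, fluorescence read.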
Experiment [8] is described as follows: Caspase-3/7 induction in CHO-K1 cells by small molecules, qHTS assay (AID 1346980). Also: nearly all actives have a fitted effect of over 15% in size. The essentials: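 Wild-type cells were seeded at 1,500 per well and settled 5 hr at 37 C, 5% CO2, then exposed to DMSO-dissolved compounds for 17 hr. Caspase-Glo 3/7 reagent was added, and luminescence was read after 30min at room temperature.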
Experiment [9] can be described thus: Caspase-3/7 induction in HepG2 cells by small molecules, qHTS cell viability counter screen (AID 1346981). Also: series mostly up to about 92 µM; nearly all actives have a fitted effect of over 30% in size. In outline:
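Treatment of HepG2 cells with DMSO-delivered compounds ran 16 hr at 37 C following a 5-hr pre-incubation of 2,000 cells/well. CellTiter-Fluor fluorescence, read after 1 hr, served as the viability measure in a qHTS format.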

Experiment [10] has as its target Nuclear receptor subfamily 1 group I member 2 (Homo sapiens) (UniProt O75469). Put plainly: Human pregnane X receptor (PXR) small molecule agonists, qHTS assay (AID 1346982). Also: nearly all actives have a fitted effect of over 35% in size. Also: potency is read from the fitted curve at half-maximal effect. In outline:
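Stable HepG2 line reporting PXR-mediated CYP3A4 expression via luciferase. Treatment: 24 hr with compounds in DMSO at 37 C. Detection: ONE-Glo luminescence.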

In experiment [11] the target is Acetylcholinesterase (Homo sapiens) (UniProt P22303). Put plainly: Acetylcholinesterase (AChE) small molecule antagonists: colormetric cell-based qHTS assay (AID 1347395; calls by dose curve; also: nearly all actives have a fitted effect of over 30% in size; also: potency is read from the fitted curve at half-maximal effect). In outline:
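SH-SY5Y cells; cpd 30 min 37 C; + DTNB/acetylthiocholine, 90 min 37 C; colorimetric thiocholine read; qHTS.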

The target is the same in experiment [12]. Put plainly: Acetylcholinesterase (AChE) small molecule antagonists: enzyme-based qHTS assay (AID 1347397; calls by dose curve; also: nearly all actives have a fitted effect of over 55% in size; also: potency is read from the fitted curve at half-maximal effect). Particulars: Potency: AChE enzyme activity inhibition. The essentials: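 Tox21 library chemicals are tested in qHTS format against recombinant human AChE. The enzyme, dispensed at 50 mU/mL, sits with compound for 30 min at room temperature. A DTNB–acetylthiocholine cocktail follows, and colour is read after 10 min.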

The nature of experiment [13]: qHTS assay to identify small molecule antagonists of the progesterone receptor (PR) signaling pathway - cell viability counter screen (AID 1346798). Also: nearly all actives have a fitted effect of over 50% in size. Also: potency is read from the fitted curve at half-maximal effect. In outline: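 Luminescence readout (CellTiter-Glo, 30 min, RT) of viability in PR-UAS-bla HEK293T cells exposed to compound and R5020 agonist for 16 hr at 37C, 5% CO2; run in the same wells as the beta-lactamase reporter read.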

Experiment [14] can be described thus: qHTS assay to identify small molecule agonists of the progesterone receptor (PR) signaling pathway - cell viability counter screen (AID 1346799; calls by dose curve; also: nearly all actives have a fitted effect of over 45% in size; also: potency is read from the fitted curve at half-maximal effect). The essentials:
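HEK293T PR-UAS-bla, 3,000 cells/well, 2% charcoal-stripped FBS; 6 h settle, compound 16 h at 37C/5% CO2; LiveBLAzer 2 h RT, then CellTiter-Glo 30 min RT, luminescence read.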

Experiment [15] is described as follows: qHTS assay to identify small molecule antagonists of the TGF-beta/Smad signaling pathway - cell viability counter screen (AID 1346824). Also: nearly all actives have a fitted effect of over 50% in size. In outline:
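SBE-bla HEK 293T cells were plated overnight at 37 C, then given compounds in DMSO plus TGF-beta1 (added as 0.25 ng/mL solution) for 5 hr. After the bla read, CellTiter-Glo was added to the same wells and luminescence read after 30 min at room temperature.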

Experiment [16] addresses Thyrotropin-releasing hormone receptor (Homo sapiens) (UniProt P34981). Description: qHTS assay to identify small molecule antagonists of the thyrotropin-releasing hormone receptor (TRHR) signaling pathway (AID 1346877; active = well fitted inhibition curve with a large enough effect in the repeat runs, not every such curve was filed as active; also: series mostly up to about 51 µM). In outline: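 Overnight-plated (18 h, 37 °C) HEK293 cells expressing TRHR were dye-loaded 2 h, treated with compound, then stimulated with TRH at 1 nM final. Fluorescence intensity was captured every second for 3 min.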

The target is the same in experiment [17]. Put plainly: qHTS assay to identify small molecule agonists of the thyrotropin-releasing hormone receptor (TRHR) signaling pathway (AID 1346891; calls by dose curve;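 also: HEK293 cells expressing TRHR with calcium dye readout; series mostly up to about 58 µM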). The essentials:
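HEK293/TRHR cells, 1500 per well, 18 h 37 °C; Ca dye 2 h 37 °C; pin-tool compound addition (agonist mode); kinetic fluorescence 3 min, 1 s reads; 15 concentrations, triplicate.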

Experiment [18] has as its target Nuclear receptor subfamily 1 group I member 2 (Rattus norvegicus) (UniProt Q9R1A7). Description: Rat pregnane X receptor (rPXR) activation by small molecules, qHTS assay (AID 1346983). Also: nearly all actives have a fitted effect of over 20% in size. Also: potency is read from the fitted curve at half-maximal effect. The note with it: rPXR luciferase reporter cells, One-Glo luminescence, 24 h; max activation: stronger effect = higher value. In outline: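 Cell-based rPXR luciferase reporter assay, 2,000 cells per well, rested 5hr at 37 C before compound addition in DMSO, then 24 hr at 37 C. One-Glo reagent was added and luminescence read after 30 min at room temperature.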

Experiment [19] has as its target Nuclear receptor subfamily 1 group I member 2 (Homo sapiens) (UniProt O75469). Put plainly: CYP3A4 induction through human pregnane X receptor (PXR) by small molecules, qHTS assay (AID 1346984). Also: nearly all actives have a fitted effect of over 40% in size. In outline: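 After 24 h at 37C with compound, DPX-2 cells (HepG2, co-transfected PXR response element and CYP3A4 promoter-luciferase) got 3uM final P450-Glo Luciferin-IPA for 3 h; One-Glo luminescence followed.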

The target is the same in experiment [20]. Put plainly: Human pregnane X receptor (PXR) activation by small molecules, qHTS assay (AID 1346985). Also: nearly all actives have a fitted effect of over 40% in size. The essentials:
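DPX-2 cells (HepG2 co-transfected with a PXR response element and a CYP3A4-promoter luciferase construct) were seeded at 2,000 per well, rested 5 hr at 37C, then exposed to DMSO-dissolved compounds for 24 hr. Activation was read as luciferase luminescence.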
% is scaled to controls: 0 for no effect and ±100 for the full control effect.

Chain of Acetylcholinesterase (Homo sapiens) (P22303 whole entry, looked up): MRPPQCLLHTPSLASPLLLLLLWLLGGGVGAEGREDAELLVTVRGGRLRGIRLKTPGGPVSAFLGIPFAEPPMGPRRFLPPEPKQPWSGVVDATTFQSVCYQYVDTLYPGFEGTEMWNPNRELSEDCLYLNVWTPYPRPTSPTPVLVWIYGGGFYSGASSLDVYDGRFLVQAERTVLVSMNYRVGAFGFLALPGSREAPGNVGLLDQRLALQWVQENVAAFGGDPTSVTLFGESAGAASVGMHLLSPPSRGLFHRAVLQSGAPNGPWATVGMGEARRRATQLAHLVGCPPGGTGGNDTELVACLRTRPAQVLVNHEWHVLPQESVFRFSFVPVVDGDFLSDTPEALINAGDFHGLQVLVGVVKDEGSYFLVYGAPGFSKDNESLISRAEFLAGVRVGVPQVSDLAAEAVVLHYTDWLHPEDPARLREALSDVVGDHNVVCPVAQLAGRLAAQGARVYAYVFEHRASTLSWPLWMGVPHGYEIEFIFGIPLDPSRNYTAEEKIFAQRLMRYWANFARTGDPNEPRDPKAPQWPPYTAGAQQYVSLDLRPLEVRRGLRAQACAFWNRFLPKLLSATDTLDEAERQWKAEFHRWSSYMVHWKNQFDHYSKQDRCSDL
Chain of Progesterone receptor (Homo sapiens) (P06401 whole entry, looked up): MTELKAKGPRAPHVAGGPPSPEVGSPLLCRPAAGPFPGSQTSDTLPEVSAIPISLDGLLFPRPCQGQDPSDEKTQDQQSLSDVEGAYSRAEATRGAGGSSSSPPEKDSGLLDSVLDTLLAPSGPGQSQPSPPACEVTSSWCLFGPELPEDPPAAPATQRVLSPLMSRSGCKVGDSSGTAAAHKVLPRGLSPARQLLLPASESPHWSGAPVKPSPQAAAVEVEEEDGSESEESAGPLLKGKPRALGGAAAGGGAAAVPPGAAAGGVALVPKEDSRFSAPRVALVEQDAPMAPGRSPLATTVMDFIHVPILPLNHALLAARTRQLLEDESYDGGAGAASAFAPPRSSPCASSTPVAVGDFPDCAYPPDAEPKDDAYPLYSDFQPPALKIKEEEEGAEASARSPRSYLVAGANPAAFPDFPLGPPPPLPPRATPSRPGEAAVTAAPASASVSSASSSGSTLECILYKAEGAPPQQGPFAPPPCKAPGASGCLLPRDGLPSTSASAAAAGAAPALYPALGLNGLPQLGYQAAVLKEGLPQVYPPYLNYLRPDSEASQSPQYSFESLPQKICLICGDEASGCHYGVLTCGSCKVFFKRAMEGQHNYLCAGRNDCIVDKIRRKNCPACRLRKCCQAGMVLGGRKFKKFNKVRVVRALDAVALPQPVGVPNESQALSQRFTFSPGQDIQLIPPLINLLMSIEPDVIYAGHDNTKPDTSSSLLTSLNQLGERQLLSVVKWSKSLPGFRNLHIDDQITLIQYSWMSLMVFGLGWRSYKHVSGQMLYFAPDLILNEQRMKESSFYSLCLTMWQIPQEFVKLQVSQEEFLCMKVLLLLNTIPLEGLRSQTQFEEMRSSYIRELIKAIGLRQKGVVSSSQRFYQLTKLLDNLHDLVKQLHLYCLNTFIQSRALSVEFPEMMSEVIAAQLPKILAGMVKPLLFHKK
Chain of Thyrotropin-releasing hormone receptor (Homo sapiens) (P34981 whole entry, looked up): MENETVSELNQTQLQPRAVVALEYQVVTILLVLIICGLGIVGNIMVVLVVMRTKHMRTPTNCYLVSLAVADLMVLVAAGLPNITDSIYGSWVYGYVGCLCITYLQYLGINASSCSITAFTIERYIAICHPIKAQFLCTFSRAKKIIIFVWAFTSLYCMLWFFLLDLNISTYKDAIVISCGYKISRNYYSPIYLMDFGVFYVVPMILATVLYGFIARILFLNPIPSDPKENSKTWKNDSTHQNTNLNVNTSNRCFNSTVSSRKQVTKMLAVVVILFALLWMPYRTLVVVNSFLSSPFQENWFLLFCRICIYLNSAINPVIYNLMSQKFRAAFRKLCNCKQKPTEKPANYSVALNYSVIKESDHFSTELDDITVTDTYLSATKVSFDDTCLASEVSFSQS
Chain of Nuclear receptor subfamily 1 group I member 2 (Homo sapiens) (O75469 whole entry, looked up): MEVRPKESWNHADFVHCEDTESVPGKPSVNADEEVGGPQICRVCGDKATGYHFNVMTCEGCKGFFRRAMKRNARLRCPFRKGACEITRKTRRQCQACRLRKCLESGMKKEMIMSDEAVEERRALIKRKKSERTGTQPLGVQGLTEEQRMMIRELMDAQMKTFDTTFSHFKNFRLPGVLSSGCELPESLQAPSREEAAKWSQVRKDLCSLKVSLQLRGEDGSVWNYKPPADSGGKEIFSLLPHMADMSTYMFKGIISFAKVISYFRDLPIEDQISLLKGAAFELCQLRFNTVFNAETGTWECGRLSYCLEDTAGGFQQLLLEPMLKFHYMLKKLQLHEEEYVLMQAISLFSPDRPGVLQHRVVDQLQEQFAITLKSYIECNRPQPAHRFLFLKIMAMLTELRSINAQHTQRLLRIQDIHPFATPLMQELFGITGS
Chain of Nuclear receptor subfamily 1 group I member 2 (Rattus norvegicus) (Q9R1A7 whole entry, looked up): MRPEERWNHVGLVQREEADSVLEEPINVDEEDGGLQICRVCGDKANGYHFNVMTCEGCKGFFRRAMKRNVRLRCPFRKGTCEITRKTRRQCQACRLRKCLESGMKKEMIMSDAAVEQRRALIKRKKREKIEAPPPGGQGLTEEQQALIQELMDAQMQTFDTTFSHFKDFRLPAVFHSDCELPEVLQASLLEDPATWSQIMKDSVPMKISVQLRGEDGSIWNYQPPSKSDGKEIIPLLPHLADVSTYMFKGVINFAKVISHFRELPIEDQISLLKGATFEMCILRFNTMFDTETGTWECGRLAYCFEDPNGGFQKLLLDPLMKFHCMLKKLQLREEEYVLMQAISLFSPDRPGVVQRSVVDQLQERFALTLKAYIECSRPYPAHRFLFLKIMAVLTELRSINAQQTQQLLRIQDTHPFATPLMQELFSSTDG

For `Clc1cccc(N2CCNCC2)c1`, the Potency result in [1], in experiment [2], in experiment [5], in experiment [6], in experiment [7] and in [8] was “inactive” each time. Moreover, the Potency entry in experiment [9], in experiment [10], in [11] and in [12] was “inactive” each time. The call in experiment [3] and in experiment [4] was inactive.

Consider `N#Cc1ccncc1`, for which the Potency entry in experiment [1], in experiment [13], in experiment [14], in [15], in experiment [5] and in experiment [6] was “inactive” throughout. In addition, the Potency result in [7], in [8], in [9], in experiment [10] and in experiment [12] was “inactive” each time. Moreover, the compound was called inactive in experiment [3] and in experiment [4].

Consider `Nc1cc(Cl)ccc1O`, for which the Potency entry in [1], in experiment [13], in [14], in [5], in [6] and in experiment [8] was “inactive” each time. For the same compound, the Potency result in experiment [12] was “inactive”. Further, the compound was called inactive in experiment [3], in [4], in [16] and in [17]. For the same compound, in [7], the Potency was 29.6 µM (active).

For the compound `CCCSP(=O)(OCC)Oc1ccc(Br)cc1Cl` (configuration not stated), the Potency entry in experiment [1], in experiment [15], in [5], in [6], in experiment [7] and in [8] was “inactive” each time. For the same compound, the Potency entry in experiment [9] is “inactive”. For the same compound, the Potency in experiment [2] is 11.8 µM (active); in experiment [10], 29.7 µM (active); in experiment [11] it was 6.88 µM (active); in experiment [12] it was 3.87 µM (active). In addition, the compound was classed as inactive in [3], in experiment [4], in experiment [16] and in [17].

Take `COC(=O)C(c1ccccc1)C1CCCCN1` (configuration not stated): the Potency result in experiment [1], in experiment [13], in experiment [14], in [15], in [5] and in experiment [6] was “inactive” throughout. For the same compound, the Potency result in experiment [7], in experiment [8], in experiment [9], in experiment [10], in experiment [19] and in experiment [20] was “inactive” in each case. The Potency result in experiment [11] is “inactive”. Moreover, the compound was classed as inactive in experiment [3], in [4], in experiment [16] and in experiment [17]. Also, the max activation in experiment [18] is -3.29%.

Turning to `C1CCC(C2CCCCC2)CC1`, the Potency result in experiment [1], in [15], in [5], in experiment [6], in experiment [7] and in experiment [8] was “inactive” each time. For the same compound, the Potency result in experiment [10] and in experiment [11] was “inactive” in each case. The Potency in [13] is 15.4 µM (active); in experiment [14], 8.63 µM (active). The result in experiment [3], in experiment [4], in [16] and in [17] was inactive.

Take `C#CCN1C(=O)COc2cc(F)c(N3C(=O)C4=C(CCCC4)C3=O)cc21`: the Potency entry in experiment [1], in experiment [2], in [15], in [5], in [6] and in [8] was “inactive” each time. In addition, the Potency result in [9], in experiment [11] and in experiment [12] was “inactive” throughout. The compound was classed as inactive in experiment [3], in [4], in [16] and in [17].

On to `CC(=O)[C@H]1CC[C@H]2[C@@H]3CC[C@H]4C[C@H](O)CC[C@]4(C)[C@H]3C(=O)C[C@]12C`, for which the Potency result in experiment [1], in experiment [13], in [14], in experiment [5], in experiment [6] and in experiment [7] was “inactive” throughout. Moreover, the Potency result in [8], in [9], in experiment [20], in experiment [11] and in [12] was “inactive” throughout. Further, the result in [3], in [4], in experiment [16] and in experiment [17] was inactive. Also, in experiment [18], the Potency is 11.2 µM (active).

Turning to `CCOP(=S)(OCC)Oc1ncn(-c2ccccc2)n1`, the Potency entry in experiment [1], in experiment [13], in [15], in [5], in [6] and in experiment [7] was “inactive” each time. For the same compound, the Potency entry in [8] and in experiment [9] was “inactive” in each case. Further, the compound was classed as inactive in experiment [3], in [4], in experiment [16] and in experiment [17]. In addition, the Potency in [10] is 27.3 µM (active); in experiment [12], 71 µM (active).
